Reference: PubChem BioAssay AID1159580 (chemical genetic matrix, 2015)
Hit rate of the full screen: of about 5,500 compounds, about 2,000 (36%) were called active. About 18% were inconclusive and are not listed. Some of the results follow. A number with no mark means an inactive call. Cut-off read from the data, not from the text of the source: active = normalized growth mostly below about 0.91 (no sharp cut-off); inconclusive = no clear call, values can overlap the other calls; inactive = mostly above about 0.92.

Assay: chemical genetic growth profiling, strain panel (AID 1159580);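 note: tested at 20 µM; growth read once vehicle control cultures reached saturation at 30 °C; 1 = growth at the plate median or of vehicle wells; lower values mean less growth of the strain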
Conditions: S. cerevisiae deletion strains, growth OD

## Nc1ccc(CCN2CCN(c3cccc(C(F)(F)F)c3)CC2)cc1
Locus YAL040C, strain CLN3, active compounds read low
  normalized growth: 1.05
Locus YCL061C, strain MRC1 (second series), active compounds read low
  normalized growth: 0.973
Locus YDR363W, strain ESC2, active compounds read low
  normalized growth: 0.894
Locus YER002W, strain NOP16, active compounds read low
  normalized growth: 1.03
Locus YGR229C, strain SMI1, active compounds read low
  normalized growth: 0.501 (active)
Locus YMR307W, strain GAS1, active compounds read low
  normalized growth: 1.02
Locus YNL175C, strain NOP13, active compounds read low
  normalized growth: 1.02
Locus YNL197C, strain WHI3, active compounds read low
  normalized growth: 1
Locus YNL224C, strain SQS1, active compounds read low
  normalized growth: 1.01
Locus YOR083W, strain WHI5 (second series), active compounds read low
  normalized growth: 1.02
